From PubChem BioAssay
BL2 CD40 inh: CD40 pathway inhibition in BL2 cells; BL2 NF-kB luciferase reporter, CD40L-induced, 4 h; inhibition, % at 10 µM; 83,000 compounds, 0.94% hits; AID 1053188;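 active = mean inhibition of at least 50% with a set share of replicates also reaching that level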;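 also: 0% = neutral control wells and 100% = IKK inhibitor VII at 50 µM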
The depositor's hits bear a star; [ ] = dose if it differs, or a comment. This is one part of a sample in which hits are shown more often than they occur.

How did Cc1ccc(-c2nn3c(C)nnc3c3ccccc23)cc1S(=O)(=O)NCc1ccccc1 do in these assays?
BL2 CD40 inh: 43.5*

What do the screens show for `C[C@H]1CN([C@@H](C)CO)C(=O)c2c(c3ccccc3n2C)-c2ccccc2CO[C@@H]1CN(C)S(=O)(=O)c1cccc(F)c1`?
BL2 CD40 inh: 5.0

How did O=C1CCCCc2sc(Br)c([N+](=O)[O-])c2N1 do in these assays?
BL2 CD40 inh: 100.2*

Results for Cc1noc(C)c1S(=O)(=O)Nc1ccc2c(c1)C(=O)N([C@H](C)CO)C[C@H](C)[C@H](CN(C)C(=O)Nc1cccc3ccccc13)OCCCC[C@@H](C)O2 ?
BL2 CD40 inh: -10.3[25 µM]

Results for O=C(C1CC1)N1C[C@H]2[C@@H](c3ccccc31)[C@H](CO)N2S(=O)(=O)c1ccccc1 ?
BL2 CD40 inh: -0.5

How did CC1(C)CC(=Cc2ccccc2[N+](=O)[O-])C(=O)c2ccccc21 do in these assays?
BL2 CD40 inh: -21.1

How did CC(C)OC(=O)N(C)C[C@H]1OCc2ccccc2-c2ccccc2C(=O)N([C@@H](C)CO)C[C@H]1C do in these assays?
BL2 CD40 inh: 16.4

Results for CC(C)(C)S(=O)N1Cc2cc(C(=O)O)nc(-c3cccc(-c4cccc(F)c4)c3)c2[C@H]1CCO (stereo partly drawn) ?
BL2 CD40 inh: -2.3

Results for C[C@@H]1CN([C@H](C)CO)C(=O)c2c(c3ccccc3n2C)-c2ccccc2CO[C@H]1CN(C)C(=O)[C@@H]1CCCN1C ?
BL2 CD40 inh: 0.8[25 µM]

How did CCOC(=O)C1CCCN(CCC(C)c2ccccc2)C1 (stereo not drawn) do in these assays?
BL2 CD40 inh: 20.8

What do the screens show for `O=C(CCS(=O)(=O)c1ccccc1)N(CCCN1CCOCC1)c1nc2ccccc2s1`?
BL2 CD40 inh: 96.2*

Results for CC(=O)Nc1nc2nc(-c3ccccc3)cc(-c3ccccc3)n2n1 ?
BL2 CD40 inh: 30.0*

What do the screens show for `O=C(NCc1ccccn1)c1cc(-c2ccccc2)on1`?
BL2 CD40 inh: -24.5

What do the screens show for `O=C(C[C@@H]1C[C@H]2c3cc(NC(=O)Nc4ccc(C(F)(F)F)cc4)ccc3O[C@H]2[C@H](CO)O1)NCc1cccnc1`?
BL2 CD40 inh: 23.2[25 µM]

Results for CNC[C@@H]1Oc2ccc(NC(=O)NC(C)C)cc2C(=O)N(C)C[C@H]1C ?
BL2 CD40 inh: 3.7

How did CCCCCCCC/C=C/CCCCCCCC(=O)NC(CO)Cc1ccc(O)cc1 (stereo not drawn) do in these assays?
BL2 CD40 inh: 7.5[25 µM]

Results for CC1(C)CC[C@]2(C(=O)n3ccnc3)CC[C@]3(C)[C@H](C(=O)C=C4[C@@]5(C)C=C(C#N)C(=O)C(C)(C)[C@@H]5CC[C@]43C)[C@@H]2C1 ?
BL2 CD40 inh: 92.4*

What do the screens show for `N#C[C@H]1[C@@H](c2ccccc2C2=CCCCC2)[C@@H](CO)N1C(=O)c1cccc(F)c1`?
BL2 CD40 inh: 1.8[25 µM]

What do the screens show for `Cc1ccccc1S(=O)(=O)N1[C@H](C#N)[C@H](c2ccc(C#CC3CCCC3)cc2)[C@H]1CO`?
BL2 CD40 inh: 40.0*

How did CCCCCCN1Cc2ccccc2C1 do in these assays?
BL2 CD40 inh: -15.8

What do the screens show for `CN(C)CC(=O)N1[C@@H]2Cn3c(ccc(C4=CCCC4)c3=O)[C@H]1[C@@H](C(=O)NCC1CC1)[C@@H]2CO`?
BL2 CD40 inh: 5.7

What do the screens show for `CN(C)/C=N/c1ncc(C(=O)c2ccc3ccccc3c2)s1`?
BL2 CD40 inh: -44.8

What do the screens show for `CCCNC(=O)N1[C@@H](CO)[C@@H]2c3ccccc3N(C(=O)NC(C)C)C[C@@H]21`?
BL2 CD40 inh: 3.9

Results for COc1ccc(S(=O)(=O)Nc2ccc3c(c2)C(=O)N([C@H](C)CO)C[C@H](C)[C@H](CN(C)Cc2ccc(C(F)(F)F)cc2)OCCCC[C@@H](C)O3)cc1 ?
BL2 CD40 inh: 30.1[25 µM]

What do the screens show for `O=C(Nc1nc2nc(-c3ccccc3)cc(-c3ccccc3)n2n1)c1ccco1`?
BL2 CD40 inh: 27.4

What do the screens show for `Nc1ncnc(Sc2ncccn2)c1[N+](=O)[O-]`?
BL2 CD40 inh: 84.3*

What do the screens show for `CN(C)CCCNC(=O)[C@@H]1[C@@H](CO)[C@@H]2Cn3c(ccc(-c4cccc(C(=O)N(C)C)c4)c3=O)[C@H]1N2`?
BL2 CD40 inh: 2.6[25 µM]

What do the screens show for `Cc1ccnc(NC(=O)c2ccc(OCC3CCCO3)cc2)c1` (stereo not drawn)?
BL2 CD40 inh: 86.8*

How did CCN1C(=O)c2ccccc2Sc2ccc(C(=O)NCCCN3CCCCC3)cc21 do in these assays?
BL2 CD40 inh: 6.7

Results for C[C@@H](NC(=O)C[C@@H]1C[C@@H]2c3cc(NC(=O)c4ccc5c(c4)OCO5)ccc3O[C@@H]2[C@H](CO)O1)c1ccccc1 ?
BL2 CD40 inh: -8.7[25 µM]

What do the screens show for `COc1ccc(S(=O)(=O)NCC(=O)N(CC(=O)NC(C)(C)C)Cc2cccs2)cc1`?
BL2 CD40 inh: 6.0

What do the screens show for `NNC(=O)c1cccc(COc2cccc(Br)c2)c1`?
BL2 CD40 inh: -57.2

How did O=C(Nc1ccccn1)c1ccc(-c2ccccc2)cc1 do in these assays?
BL2 CD40 inh: 112.9*

Results for O=C(Nc1nc2ccc(F)cc2s1)C1CC(=O)N(c2ccc3c(c2)OCCO3)C1 (stereo not drawn) ?
BL2 CD40 inh: 27.6

What do the screens show for `O=C(NCCNc1ccnc2cc(Cl)ccc12)c1ccccc1F`?
BL2 CD40 inh: 37.4*

How did COc1cccc(NC(=O)N(C)C[C@H]2Oc3cc(-c4ccccc4OC)ccc3S(=O)(=O)N([C@@H](C)CO)C[C@H]2C)c1 do in these assays?
BL2 CD40 inh: -1.6[25 µM]

How did COc1ccc2c3c([nH]c2c1)[C@@H](CO)N(Cc1ccc(Cl)cc1)CC31CN(S(C)(=O)=O)C1 do in these assays?
BL2 CD40 inh: 11.1[25 µM]

Results for CCCC(=O)O[C@]1(C(=O)COC(C)=O)CC[C@H]2[C@@H]3C[C@H](F)C4=CC(=O)C=C[C@]4(C)[C@@]3(F)[C@@H](O)C[C@@]21C ?
BL2 CD40 inh: 56.1*

How did C[C@H]1CN([C@@H](C)CO)C(=O)c2cccc(NS(=O)(=O)c3ccc(F)cc3)c2O[C@H]1CN(C)Cc1ccc(C(F)(F)F)cc1 do in these assays?
BL2 CD40 inh: 12.2

How did COc1ccc(S(=O)(=O)N(C)C[C@H]2OCCCC[C@@H](C)Oc3ccc(NC(=O)Nc4ccc(F)cc4)cc3C(=O)N([C@H](C)CO)C[C@@H]2C)cc1 do in these assays?
BL2 CD40 inh: 1.2

What do the screens show for `O=C(NC1CCC1)[C@H]1[C@H](CO)[C@H]2Cn3c(cccc3=O)[C@H]2N1CC1CCOCC1`?
BL2 CD40 inh: -2.0

How did CCOC(=O)c1cc2c(ccn2C)n1CC(=O)N(C)C do in these assays?
BL2 CD40 inh: 2.5

How did COc1cc(C(=O)OC2CCN(C)CC2)cc(OC)c1OC do in these assays?
BL2 CD40 inh: 15.6

What do the screens show for `CC(=O)N1[C@H](CNC(=O)CN2CCOCC2)[C@H](c2ccccc2)[C@@H]1CO`?
BL2 CD40 inh: 4.1

Results for CC(C)NC(=O)N(C)C[C@H]1Oc2ccc(NS(C)(=O)=O)cc2CC(=O)N(C)C[C@H]1C ?
BL2 CD40 inh: -2.5

How did O=C(Oc1ccccc1C(=O)Oc1ccccc1)c1cccnc1 do in these assays?
BL2 CD40 inh: -9.6

How did Cc1cccc(S(=O)(=O)N(C)C[C@H]2OCc3ccccc3-c3c(n(C)c4ccccc34)C(=O)N([C@H](C)CO)C[C@@H]2C)c1 do in these assays?
BL2 CD40 inh: 9.0

What do the screens show for `COc1ccccc1C(=O)N1C[C@H]2[C@@H](c3ccccc31)[C@@H](CO)N2Cc1ccc(F)cc1`?
BL2 CD40 inh: 14.3[25 µM]

What do the screens show for `CCCCCC(=O)Nc1cccc2ccccc12`?
BL2 CD40 inh: -12.6

How did CO[C@@H]1CN(C)C(=O)c2cc(NC(=O)C3CCCC3)ccc2OC[C@@H](C)N(C(=O)c2ccccc2)C[C@H]1C do in these assays?
BL2 CD40 inh: -10.8
